Among all 5,500 compounds or so, about 2,000 (36%) were called active. Not shown: some 18% with an inconclusive outcome. Cut-off read from the data, not from the text of the source: active = normalized growth mostly below about 0.91 (no sharp cut-off); inconclusive = no clear call, values can overlap the other calls; inactive = mostly above about 0.92. The list shows a part of the results.
Assay: chemical genetic growth profiling, strain panel (AID 1159580);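 note: tested at 20 µM; growth read once vehicle control cultures reached saturation at 30 °C; 1 = growth at the plate median or of vehicle wells; lower values mean less growth of the strain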
Details: S. cerevisiae deletion strains, growth OD

Measured: normalized growth

C/C=C/C(=O)N(CC)c1ccccc1C
inactive: locus YAL021C, strain ccr4, stronger effect = lower value 1.02 | locus YAL026C, strain drs2, stronger effect = lower value 1.01 | locus YAL030W, strain snc1, stronger effect = lower value 1 | locus YBL061C, strain skt5, stronger effect = lower value 0.995 | locus YBR009C, strain hhf1, stronger effect = lower value 1.02 | locus YBR023C, strain chs3, stronger effect = lower value 1.01 | locus YBR171W, strain sec66, stronger effect = lower value 1 | locus YBR231C, strain swc5, stronger effect = lower value 1 | locus YBR279W, strain paf1, stronger effect = lower value 1 | locus YCL011C, strain gbp2, stronger effect = lower value 0.997 | locus YCL016C, strain dcc1, stronger effect = lower value 0.998 | locus YCL061C, strain MRC1, stronger effect = lower value 1.01 | locus YCL069W, strain vba3, stronger effect = lower value 1.01 | locus YCR088W, strain abp1, stronger effect = lower value 1 | locus YDL005C, strain med2, stronger effect = lower value 1 | locus YDL040C, strain nat1, stronger effect = lower value 1 | locus YDR001C, strain nth1, stronger effect = lower value 1 | locus YDR069C, strain doa4, stronger effect = lower value 1.02 | locus YDR137W, strain rgp1, stronger effect = lower value 1.02 | locus YDR159W, strain sac3, stronger effect = lower value 1 | locus YDR195W, strain ref2 0.986 | locus YDR297W, strain sur2, stronger effect = lower value 1 | locus YDR334W, strain swr1, stronger effect = lower value 0.997 | locus YDR335W, strain msn5, stronger effect = lower value 1.01 | locus YDR392W, strain spt3, stronger effect = lower value 0.942 | locus YEL003W, strain gim4, stronger effect = lower value 1.01 | locus YEL037C, strain rad23, stronger effect = lower value 1.01 | locus YEL061C, strain CIN8 (second series), stronger effect = lower value 1.01 | locus YER015W, strain faa2, stronger effect = lower value 1.01 | locus YER016W, strain bim1, stronger effect = lower value 1.01 | locus YER111C, strain swi4, stronger effect = lower value 0.995 | locus YER155C, strain BEM2 (second series), stronger effect = lower value 1.01 | locus YFR010W, strain ubp6, stronger effect = lower value 1.02 | locus YGL167C, strain pmr1, stronger effect = lower value 1 | locus YGL173C, strain kem1, stronger effect = lower value 1.01 | locus YGL227W, strain vid30, stronger effect = lower value 1.01 | locus YGL240W, strain doc1, stronger effect = lower value 1.02 | locus YGL253W, strain hxk2, stronger effect = lower value 1.01 | locus YHR013C, strain ard1, stronger effect = lower value 1.01 | locus YHR027C, strain rpn1, stronger effect = lower value 1.02 | locus YHR030C, strain SLT2, stronger effect = lower value 1.03 | locus YHR079C, strain IRE1, stronger effect = lower value 1.02 | locus YHR142W, strain chs7, stronger effect = lower value 1.02 | locus YJL092W, strain hpr5, stronger effect = lower value 1 | locus YJL095W, strain BCK1 (second series), stronger effect = lower value 1 | locus YJL095W, strain BCK1, stronger effect = lower value 0.977 | locus YJL115W, strain asf1, stronger effect = lower value 1 | locus YJL129C, strain trk1, stronger effect = lower value 1.03 | locus YJL154C, strain vps35, stronger effect = lower value 1.01 | locus YJL164C, strain tpk1, stronger effect = lower value 1.01 | locus YJL166W, strain qcr8, stronger effect = lower value 1.02 | locus YJL187C, strain SWE1, stronger effect = lower value 1.01 | locus YJR066W, strain TOR1, stronger effect = lower value 0.966 | locus YKL160W, strain elf1, stronger effect = lower value 1.01 | locus YKR026C, strain gcn3, stronger effect = lower value 1.01 | locus YKR091W, strain srl3, stronger effect = lower value 1 | locus YLL001W, strain dnm1, stronger effect = lower value 0.996 | locus YLL026W, stronger effect = lower value 1.01 | locus YLL041C, strain sdh2, stronger effect = lower value 1.01 | locus YLR027C, strain aat2, stronger effect = lower value 0.996 | locus YLR113W, strain HOG1, stronger effect = lower value 0.969 | locus YLR221C, strain rsa3, stronger effect = lower value 1 | locus YLR258W, strain gsy2, stronger effect = lower value 1.01 | locus YLR262C, strain YPT6 (second series), stronger effect = lower value 1 | locus YLR320W, strain mms22, stronger effect = lower value 1 | locus YLR342W, strain FKS1, stronger effect = lower value 1 | locus YLR357W, strain rsc2, stronger effect = lower value 1.02 | locus YLR370C, strain arc18, stronger effect = lower value 1.01 | locus YLR384C, strain iki3, stronger effect = lower value 0.998 | locus YML120C, strain ndi1, stronger effect = lower value 1 | locus YMR058W, strain fet3, stronger effect = lower value 1.02 | locus YMR125W, strain sto1, stronger effect = lower value 1.01 | locus YMR129W, stronger effect = lower value 1 | locus YMR205C, strain PFK2, stronger effect = lower value 1.01 | locus YMR231W, strain pep5, stronger effect = lower value 1.01 | locus YNL071W, strain lat1, stronger effect = lower value 1 | locus YNL183C, strain NPR1, stronger effect = lower value 0.975 | locus YNL209W, strain ssb2, stronger effect = lower value 1 | locus YNL248C, strain rpa49, stronger effect = lower value 0.993 | locus YNL322C, strain KRE1 (second series), stronger effect = lower value 1.01 | locus YNR049C, strain mso1, stronger effect = lower value 1.01 | locus YOR001W, strain rrp6, stronger effect = lower value 1.03 | locus YOR070C, strain gyp1, stronger effect = lower value 1 | locus YOR080W, strain dia2, stronger effect = lower value 1 | locus YOR083W, strain WHI5, stronger effect = lower value 1.02 | locus YOR106W, strain vam3, stronger effect = lower value 1.04 | locus YOR231W, strain MKK1, stronger effect = lower value 1.02 | locus YOR265W, strain rbl2, stronger effect = lower value 1 | locus YOR270C, strain vph1, stronger effect = lower value 0.999 | locus YOR290C, strain snf2, stronger effect = lower value 1.01 | locus YPL051W, strain arl3, stronger effect = lower value 1 | locus YPL078C, strain atp4, stronger effect = lower value 1.02 | locus YPL106C, strain sse1, stronger effect = lower value 1.01 | locus YPL240C, strain hsp82, stronger effect = lower value 1 | locus YPL256C, strain CLN2, stronger effect = lower value 0.986

From PubChem BioAssay AID1159580 (chemical genetic matrix, 2015)
